Where “and” joins values, the source holds several entries; their conditions need not be identical. Equal values may be shown once. Among all 360,000 compounds or so, about 7,500 (2.1%) were called active. About 20% were inconclusive and are not listed. Calls follow the shape of the dose curve; as a rule, active = well fitted inhibition curve with a large enough effect; inconclusive = small, poorly fitted or top-dose-only effect, or effect the other way; inactive = flat fitted curve, though single readings scatter. For the sample, actives were picked, then their nearest neighbours and some compounds at random. Some structures have more than one record in an assay (separate samples or runs), and their calls can disagree.
assay: Nrf2 qHTS screen for inhibitors; conditions: A549 ARE-Fluc reporter, luciferase luminescence, 18-24 h; series mostly up to 46 µM; activity change, negative = inhibition: at the top concentration; also: nearly all actives have a fitted effect of over 60% in size
Outline: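 In this cell-based qHTS, ARE-driven firefly luciferase in A549 cells reports Nrf2 activity; the luminescent signal after BugLite lysis is the measured value, with a prior CellTiter-Fluor read for cell health.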
% is scaled to controls: 0 for no effect and ±100 for the full control effect; potency is read from the fitted curve at half-maximal effect.

Activity change, negative = inhibition, inactive:
COC(=O)Cn1cc(C(=O)c2cccs2)c2ccccc21 -13.8%
COc1cc(OC)cc(-c2c(-c3ccc(F)cc3)c3cc(-c4ccc5cc[nH]c5c4)ccc3n2C)c1 -11.2%
COc1ccc(C(=O)NC2CC(C)(C)Cc3c2cnn3-c2ccccc2C)o1 (stereo unspecified) 13.2%
O=C(NC(c1ccco1)c1cc(Cl)c2cccnc2c1O)c1ccccc1 (stereo unspecified) -22%
O=C(c1ccncc1)N1CCN(S(=O)(=O)c2cc(C(F)(F)F)cc(C(F)(F)F)c2)CC1 -0.0458%
CN(C)Cc1cn(-c2ccccc2)nc1-c1ccccc1 -3.78%
CCN(CC)S(=O)(=O)c1ccc(C(=O)N=c2sc3cccc(OC)c3n2C)cc1 8.13%
COc1cc(C(=O)NC2CCN(C)CC2)ccc1Nc1ncc2c(n1)N(C1CCC(O)CC1)CCC(=O)N2C (stereo unspecified) 5.46%
COc1ccc(-c2onc(C)c2C)cc1S(=O)(=O)NCc1cccs1 -14.2%
O=C(O)c1ccc(NC(=O)c2ccc(COc3ccc(Cl)cc3)o2)cc1 29.2%
Cc1cccc(N2C(=O)c3ccc(C(=O)Nc4cccc(C(=O)O)c4)cc3C2=O)c1 6.82%
Brc1nc2ncnc(NCc3ccco3)c2[nH]1 -18.6%
Cc1cc(C)n2ncc(C(=O)N3CCCC3)c2n1 14.2%
Cc1ccc(-c2nc(CS(=O)(=O)CC(=O)NCc3ccccc3Cl)c(C)o2)cc1 -22.6%
C[C@@H]1NS(=O)(=O)c2cc(Cl)ccc2O[C@@H]1c1ccccc1 -9.06%
O=C(COC(=O)c1c2c(nc3ccccc13)/C(=C\c1cccs1)CCC2)Nc1ccccc1Cl -9.33%
CCCOC(=O)c1cc2ccccc2oc1=O -4.8%
CC(Sc1oc(-c2ccco2)nc1S(=O)(=O)c1ccc(Br)cc1)c1ccccc1 (stereo unspecified) 8.26% [at 9.27 µM]
O=C(CC1Sc2ccccc2NC1=O)NNc1ccc(Cl)c(Cl)c1 (stereo unspecified) -2.12%
NC(=O)c1ncn([C@@H]2O[C@H](CNCc3cnc(N4CCOCC4)s3)[C@@H](O)[C@H]2O)n1 -1.58%
CCOc1ccc(NC(=O)CN2CCN(CC(=O)Nc3ccc(OC)cc3)CC2)cc1 17.4%
Cc1ccc(OCC(=O)NCCCNC(=O)c2ccco2)cc1C -1.07%
CCC1(C)Cc2c(sc3nc(SC)[nH]c(=O)c23)CO1 (stereo unspecified) -5.53%
O=C(COC(=O)C1CCCO1)Nc1nc(-c2ccc(F)cc2)cs1 (stereo unspecified) 29.5%
Cc1ccc(Cl)cc1N1CCN(C(=O)c2cn(C)c3ccc(S(=O)(=O)N(C)C4CCCCC4)cc3c2=O)CC1 25.6%
COc1cccc(/C=C/C(=O)OCC(=O)N2CCN(c3ccccc3)CC2)c1 -5.53%
COc1cccc(CNc2ncc(-c3ccccc3)n2C)c1 0.973%
O=S(=O)(O)c1cc2onnc2c2ccccc12 3.56%
CCN(CC)CCn1c(N)c(S(=O)(=O)c2ccccc2)c2nc3ccccc3nc21 -2.15%
Cc1ccccc1CS(=O)(=O)CC1Nc2ccc(C(=O)NCc3ccc(Cl)cc3)cc2NC1=O (stereo unspecified) 21.9%
CSc1ccc(CCNC(=O)c2cnn(-c3ccccc3)c2-n2cccc2)cc1 -8.32%
Cc1cc(C(=O)NC2CC(C)(C)Cc3c2cnn3-c2ccccc2)n[nH]1 (stereo unspecified) 13.6%
Nc1c(C(=O)NCc2ccccc2)sc2nc3c(cc12)C(=O)CCC3 9.66%
CC(=O)N1c2ccc(S(=O)(=O)N3CCC(C(=O)NC4CCCCC4C)CC3)cc2CC1C (stereo unspecified) -27.4%
N#CC1=C(N)Oc2cc(N)ccc2C1c1ccccc1 (stereo unspecified) -15.3%
COc1ccc(NC(=O)C2CCCN(S(=O)(=O)c3cccc4cccnc34)C2)cc1OC (stereo unspecified) -26.2%
COc1ccc(/C=C/C(=O)OCC(=O)N2CCN(S(=O)(=O)c3ccc(C)cc3C)CC2)cc1OC 0.413%
Cc1ccc(C)c(N2CCN(C(=O)CCc3nc(-c4cccc(C(F)(F)F)c4)no3)CC2)c1 -25.2%
COc1cccc(/C=N\NC(=O)C2=NNC(=O)C2C)c1O (stereo unspecified) -3.51%
CCCC12CN3CC(CCC)(CN(C1)C3c1c[nH]c3ccc(OC)cc13)C2=O (stereo unspecified) -15.7%
CCCN1CN=C(NS(=O)(=O)c2ccc(NC(C)=O)cc2)NC1 0.228%
CCN(CCCNC(=O)c1cc(Nc2ccc(OC)cc2)nc2ccccc12)c1cccc(C)c1 6.69%
COc1cc(/C=N/NC(=O)c2ccoc2C)ccc1OCCN1CCCCC1 -11.7%
COc1ccc(-n2c(SC)nc3sc4c(c3c2=O)CCN(C(C)=O)C4)cc1 1.06% [at 9.27 µM]
O=C(O)CC/C(=N\NC(=O)c1ccc(F)cc1)c1ccc(Br)cc1 7.74%
CC(C)c1ccc(NC(=O)Cn2c3ncccc3c(=O)n2-c2ccccc2)cc1 7.72%
CC/C(=C(/c1ccccc1)c1ccc(OCC[N+](C)(C)C)cc1)c1ccccc1 -7.21%
CCOCCCNC(=O)c1cn(CC)c2ccc(S(=O)(=O)N3CCc4ccccc4C3)cc2c1=O -18.4%
Cc1cccc(Nc2nc(NCCO)nc(N3CCCC3)n2)c1 -11.3%
CC1CCCN(C(=O)CN2C(=O)c3ccccc3S2(=O)=O)C1 (stereo unspecified) -11.1%
O=C(NCc1cccs1)C1CCN(S(=O)(=O)c2ccc3c(c2)OCCO3)CC1 6.59%
Cc1ccc(S(=O)(=O)NC(=O)Nc2nc(-c3ccc(F)c(F)c3)cs2)cc1 5.15%
Cc1nnc2n1N=C(c1ccccc1)CS2 -13.9%
COc1ccc(NC(=O)CSC2=Nc3ccccc3C3=NC(CC(=O)NCc4ccccc4OC)C(=O)N23)cc1Cl (stereo unspecified) 7.31%
CC(=O)c1ccc(NC(=O)CCc2nc(-c3ccc(C)cc3)no2)cc1 -3.05%
Cc1ccc(NC(=O)Cn2cnc3c(OCc4ccccc4)ncnc32)cc1C -4.24%
Cc1cc2c(s1)c1cnn(Cc3c(F)cccc3Cl)c(=O)c1n2C 16.9%
COc1ccc(NC(=O)CN2CCCN(Cc3ccccc3)S2(=O)=O)cc1 13.6%
CCC(=O)Nc1ccccc1-c1nc2ccccc2n(CC(=O)Nc2ccc(C)c(C)c2)c1=O 13.9%
COc1ccc(-c2nc3ccccc3s2)cc1NC(=O)COc1ccccc1C 24.6%
CC(=O)N1c2ccc(S(=O)(=O)N3CCC(C(=O)NCc4ccc(F)cc4)CC3)cc2CC1C (stereo unspecified) -24.8%
Cc1cc(C)cc(NS(=O)(=O)c2cc3c(cc2C)NC(=O)CO3)c1 18.1%
COc1cccc(/C=N/Nc2ccc(S(=O)(=O)Nc3ccccc3C(=O)O)cc2[N+](=O)[O-])c1O -6.93%
CCOc1ccc(NC(=O)CCC(=O)N/N=C/c2ccc([N+](=O)[O-])s2)cc1 -11.9%
CCOC(=O)c1ccc(NC(=O)c2ncn(-c3ccccc3)n2)cc1 3.01%
COc1ccccc1NC(=O)Nc1nc(CC(=O)Nc2ccccc2F)cs1 -11.4%
COc1ccc(NS(=O)(=O)c2cc(NC(=O)/C=C/c3cc(OC)c(OC)c(OC)c3)ccc2N2CCCCC2)cc1 -12.4%
COc1cc2c(cc1OC)C(c1ccncc1)CC(=O)N2 (stereo unspecified) 9.55%
CCS(=O)(=O)N1CCCC(C(=O)NCc2ccc(C)cc2)C1 (stereo unspecified) -11%
Cc1cc(-c2ccc(C)c(S(=O)(=O)Nc3ccc(S(N)(=O)=O)cc3)c2)on1 2.52%
CCCCN(CC)CCCNC(=O)CS(=O)(=O)Cc1nc(-c2cccc(OC)c2)oc1C 15.6%
O=C(c1ccc(Cl)c(S(=O)(=O)N2CCCCC2)c1)N1CCCCCC1 -1.18%
NCCCNC(=S)NCCCN(Cc1ccc(Cl)cc1)c1ccc(Br)cn1 22.6%

Potency, inactive:
Oc1ccccc1N1CCN(c2ncnc3sc(-c4ccccc4)cc23)CC1

Potency, inactive and 14.6 µM (active):
Cc1n[nH]c(C)c1S(=O)(=O)N1CCCC(C(=O)Nc2ccc(Br)cc2)C1 (stereo unspecified)

Potency, active:
CC(C)Cc1ccc(S(=O)(=O)N2CCN(C(=O)c3ccco3)CC2)cc1 18.4 µM
Cc1cc(Br)ccc1NC(=O)c1sc2ncn(CC(=O)N3CCN(c4ccccn4)CC3)c(=O)c2c1C 18.4 µM
CCCCCc1ccc(-c2ccc(OCC)cc2)nc1 0.366 µM
CCCCNc1nc2c(c(=O)n(C)c(=O)n2C)n1Cc1cccc(OC)c1 5.8 µM
Cc1ccc2nc(/C(C#N)=C\c3ccc(OC(=O)c4cccs4)cc3)[nH]c2c1 4.61 µM
CC(C)(C)OC(=O)NNc1c2ccccc2nc2ccccc12 23.1 µM
CCOC(=O)c1cnc(SCC(=O)Nc2cccc(OC)c2)nc1N 25.9 µM
Cc1ccc(OCC(=O)NCCCNC(=O)c2cccnc2)cc1C 5.17 µM
O=[N+]([O-])c1ccc(NS(=O)(=O)c2ccccc2)c(Cl)c1 11.6 µM
COc1cccc(-c2nc(CS(=O)(=O)CC(=O)N3CCN(c4cc(C)ccc4C)CC3)c(C)o2)c1 2.59 µM
Cc1ccc(C)c(N2CCN(C(=O)Cn3ncn4cccc4c3=O)CC2)c1 23.1 µM
Cc1nc2c(-c3ccccc3)c(C)[nH]n2c(=O)c1Cl 20.6 µM
Cc1cccc(N2CCN(C(=O)CCS(=O)(=O)c3ccc4c(c3)NC(=O)C(C)S4)CC2)c1C (stereo unspecified) 2.59 µM
Cc1oc(-c2ccccc2)nc1Cn1c(SCc2cccc(C(F)(F)F)c2)nc2cccnc21 25.9 µM
CC(=O)Nc1ccc(-c2csc(NC(=O)Nc3ccccc3)n2)cc1 16.4 µM
CCCc1nc2sc3c(c2c(=O)n1NC(=O)CCCl)CCCC3 11.6 µM
